According to PubChem BioAssay AID1347416 (National Center for Advancing Translational Sciences (NCATS), 2020):
Hit rate of the full screen: of about 4,100 compounds, about 1,600 (39%) were called active. About 25% were inconclusive and are not listed. The list shows a part of the results. Values without a mark were called inactive. Calls follow the shape of the dose curve; as a rule, active = well fitted inhibition curve with a large enough effect; inconclusive = small, poorly fitted or top-dose-only effect; inactive = no such curve, though single readings can be large or run the other way.

assay: qHTS Validation assay for Inhibitors of Plasmodium falciparum Dd2 growth in vitro; also: nearly all actives have a fitted effect of over 70% in size; details: P. falciparum Dd2 in RBCs, SYBR Green growth, 72 h; series mostly up to 28.7 µM; activity change, negative = inhibition: at the top concentration
How it was run: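 P. falciparum Dd2-infected red blood cells (2.5% hematocrit, 0.3% parasitemia) grown 72 h at 37 °C under 5% O2 with compounds in a titration, 29 uM to 0.5 nM final. Growth read as SYBR Green-1 fluorescence after ~16 h lysis; artesunate 300 nM as positive control.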
% is scaled to controls: 0 for no effect and ±100 for the full control effect; potency is read from the fitted curve at half-maximal effect.

Row | SMILES | activity change, negative = inhibition | Potency
1 | Cc1nn2c(c1-c1ccccc1-c1ccccc1)N(CC1CC1)CCC2 |  | 0.968 µM (active)
2 | CN(C)C(=O)c1ccc(N2CCC(NCCC3=CC[C@H]4C[C@@H]3C4(C)C)CC2)cc1 | 0% | 
3 | COCCN(CCOC)c1nc(N)c2c(N)nc3c(c2c1C#N)CC(=O)N3Cc1ccc(Cl)cc1 |  | 5.96 µM (active)
4 | O=c1c(-c2ccccc2)n[nH]c2ccccc12 | 35% | 
5 | Cc1cn2nc(C(=O)Nc3ccc4c(c3)OCCO4)cc2c(N2CCCC2)n1 | 0% | 
6 | CC1CCCN(Cc2c(O)ccc3c(=O)c(Oc4ccccc4Cl)c(C(F)(F)F)oc23)C1 (centres undefined) |  | 2.11 µM (active)
7 | Cc1cc(Cl)ccc1-c1ccc(CNC2CN(C(=O)OC(C)(C)C)C2)cc1 | 37% | 
8 | O=C(Nc1ccccc1OCc1cc(=O)n2ccccc2n1)Nc1ccccc1C(F)(F)F | 64.6% | 
9 | COc1ccc(C(=O)N2CCC(c3nc(C4CCOCC4)no3)CC2)cn1 | 2.15% | 
10 | O=C(Nc1cccc(C(F)(F)F)c1)c1nc2c(o1)CCN(Cc1cccc(F)c1)CC2 | 13.4% [at 43.1 µM] | 
11 | O=C(Nc1ccc2c(N3CCOCC3)ncnc2c1)c1cccc(Cl)c1 |  | 4.73 µM (active)
12 | Cc1ccc(-c2noc(-c3ccc(N4CCCC4)c([N+](=O)[O-])c3)n2)cc1 | -4.43% | 
13 | Cc1noc(C)c1S(=O)(=O)NCC(=O)N1CCCCCCNC(=O)CC1c1ccccc1 (centres undefined) | 4.88% | 
14 | COc1ccc(CCNC(=O)Cn2c(-c3cccs3)cc3cc(F)ccc32)cc1OC |  | 4.73 µM (active)
15 | Cn1cc(CC(=O)N2CCCc3ncc(C(=O)Nc4cccnc4)cc32)c2ccccc21 | -27.4% [at 43.1 µM] | 
16 | CC(C)(C)NC(=O)C1CCCN(C2CCN(C3Cc4ccccc4C3)CC2)C1 (centres undefined) | -11.4% | 
17 | Cc1ccc(C(=O)N2CCC(c3c[nH]c4ccccc34)(c3c[nH]c4ccccc34)CC2)cc1 |  | 8.41 µM (active)
18 | O=C(NC[C@H]1O[C@@H](CO)[C@@H](O)[C@H]1N1CCN(c2cccc(C(F)(F)F)c2)CC1)c1cccs1 | -4.61% | 
19 | O=C(Cc1ccccc1O)NCc1cccnc1Oc1ccc(F)cc1F | -1.86% | 
20 | Oc1ccccc1Nc1nc(-c2ccccc2O)nc2ccccc12 |  | 0.944 µM (active)
21 | Cc1cccc(N2CCN(c3cccc(C)c3)C2c2cccnc2)c1 |  | 5.96 µM (active)
22 | CNC(=O)[C@@H]1CN(C(=O)c2c[nH]c3ccccc23)C[C@H]1COC | -9.93% | 
23 | COC(=O)c1cc(O)cc(OC)c1Oc1cc(C)cc(O)c1C(=O)O |  | 4.22 µM (active)
24 | CCc1cc(CN(C)C(=O)c2cc(COc3ccccc3F)[nH]n2)on1 | 29.2% | 
25 | CCN1CCN(Cc2ccc(NC(=O)c3ccc(C)c(NC(=O)c4c[nH]c5cc(C(F)(F)F)ccc5c4=O)c3)cc2C(F)(F)F)CC1 |  | 0.531 µM (active)

Row | SMILES | activity change, negative = inhibition | Potency
26 | CCOc1cccc(C2Nc3ccccc3-c3cc(C)nn32)c1O (centres undefined) | -12% | 
27 | O=C(NCCCNc1ccnc2cc(Cl)ccc12)c1ccccc1F |  | 0.842 µM (active)
28 | O=C(C1CCC1)N1CCCCCC1c1nnc(-c2ccccc2)o1 (centres undefined) | -20.8% | 
29 | COc1ccccc1C(=O)N[C@H]1[C@H](O)[C@H](O)C[C@@H]1c1cccnc1 | 12.8% [at 43.1 µM] | 
30 | CCN1CCN(C(=O)c2ccc3c(c2)N(Cc2ccc(Cl)cc2)C(=O)c2ccccc2S3=O)CC1 (centres undefined) |  | 0.668 µM (active)
31 | CCC(=O)N1CCCCCCNC(=O)[C@@H]2C[C@@H](C(=O)N3CCN(c4ccccn4)CC3)C[C@@H]21 | 10.7% | 
32 | Cc1cc(Nc2ccc(Br)cc2)n2nc(C)nc2n1 |  | 7.5 µM (active)
33 | Cc1ccccc1OCCSc1nc2ccc(NC(=O)c3ccccc3)cc2s1 |  | 15 µM (active)
34 | Fc1cc(F)cc(CNc2ncncc2-c2nc(-c3ccccc3)no2)c1 | 0% | 
35 | Cn1c(SCC(=O)N2c3ccccc3CCc3ccccc32)nnc1-c1cc2ccccc2cc1O |  | 8.41 µM (active)
36 | COc1ccc(N2CCN(C(c3cc4ccc(C)cc4[nH]c3=O)c3nnnn3C3CCCC3)CC2)cc1 (centres undefined) |  | 6.68 µM (active)
37 | O=C(Cn1cccc1-c1nc(-c2ccc(F)cc2)no1)NCCc1ccccc1 | 0.293% | 
38 | CCOC(=O)c1cn(CC)c2c(ccc3ccccc32)c1=O | 20.8% | 
39 | Cc1cccc(NC(=O)Cn2cnc(S(=O)(=O)N3CCCC3)c2)c1C | -9.65% | 
40 | O=C1N(c2ccccc2C(F)(F)F)O[C@@]1(c1ccccc1)C1CCCCC1 |  | 5.31 µM (active)
41 | COc1ccc(-c2ccccc2NC(=O)C2CCCN(Cc3c(O)cccc3OC)C2)cc1 (centres undefined) |  | 2.11 µM (active)
42 | Cc1cc(N2CCN(C3CCCCC3)CC2)nc2cccc(O)c12 |  | 5.31 µM (active)
43 | O=C(Nc1ccc(CN2CCOCC2)cc1)c1ccc(-c2ccc(Br)cc2)o1 | 94.7% | 
44 | Cc1ccc(-c2cc(C(F)F)n3ncc(C(=O)Nc4ccc(S(=O)(=O)Nc5ccccc5C)cc4)c3n2)cc1 | 74.9% | 
45 | CC(C)Cn1c(-c2ccco2)nc2c(c(=O)c3ccccc3n2C)c1=O |  | 9.44 µM (active)
46 | COc1ccc(C(=O)N2CCC[C@H]2c2nc(-c3ccccc3Cl)no2)cc1OC | 4.37% | 
47 | Cc1ncc2n1C(=O)N(C1CCN(Cc3ccnn3C)CC1)C2 | 41.7% [at 43.1 µM] | 
48 | O=c1cc(-c2ccccc2)c2ccc3c(c2o1)CN(Cc1ccccc1)CO3 |  | 2.66 µM (active)
49 | N=c1c2c(n(Cc3ccccc3)c3c1CCC3)CCC2 |  | 4.22 µM (active)
50 | OCc1ccc(CN2CCCC(CCc3c(F)cccc3F)C2)o1 (centres undefined) |  | 4.22 µM (active)

Row | SMILES | activity change, negative = inhibition | Potency
51 | Cc1noc(C)c1COC(=O)/C=C/c1ccc(Cl)cc1 | -11.8% | 
52 | O=C(Nc1ccc(-c2nc3cc(NC(=O)c4ccccc4F)ccc3o2)cc1)c1ccccc1F | 54% | 
53 | O=C(c1ccsc1)N1CCCCCC1c1nc(-c2cccnc2)no1 (centres undefined) | 9.04% | 
54 | N#Cc1cccc(S(=O)(=O)N2CC(C(=O)NC3CCCCC3)C3(CCOCC3)C2)c1 (centres undefined) | 11.3% | 
55 | CC1(C)[C@H]2CC[C@@H](CNC(=O)c3cccc4[nH]ccc34)[C@@H]1C2 | 44.5% [at 43.1 µM] | 
56 | O=C1CC2(CCN(Cc3cccs3)CC2)Oc2cc(Cl)ccc21 |  | 5.31 µM (active)
57 | COc1ccc(C)cc1-n1c(-c2ccc(Cl)cc2)cc2c1CC(C)(C)CC2=O |  | 2.99 µM (active)
58 | CC1(C)C(=O)N(Cc2ccccc2)[C@H]2CN(CC3CCOCC3)C[C@@H]2[S+]1(=O)[O-] | 7.69% [at 43.1 µM] | 
59 | COc1cc(=O)n2c(c1C(=O)Nc1ccc(N(C)C)cc1)CCCC2 |  | 10.6 µM (active)
60 | CC(=O)C1=C(c2ccc(Cl)c(Cl)c2)N(C(C)=O)n2cnnc2S1 |  | 3.76 µM (active)
61 | COc1ccc(-n2cc(CNC3CCN(C)CC3)c(-c3cccc(F)c3)n2)cc1 |  | 10.6 µM (active)
62 | CCCN1C(CC(C)C)=NS(=O)(=O)c2cc(NC(=O)c3cccs3)ccc21 |  | 0.335 µM (active)
63 | Cc1ccc(C(=O)N2[C@@H]3CC[C@H]2CC(NC(=O)c2ccncc2)C3)cc1F (some centres undefined) | 0% | 
64 | CCC(=O)N(C1=C(NC(C)C)C(=O)c2ccccc2C1=O)C(C)C |  | 2.37 µM (active)
65 | Fc1ccc(-c2ccc3ncc(Nc4ccnc(N5CCOCC5)c4)n3n2)cc1 |  | 1.72 µM (active)
66 | COc1ccc(-c2c(C#Cc3ccsc3)c3cc(-c4cccc5[nH]ccc45)ccc3n2C)cc1 |  | 6.68 µM (active)
67 | Nc1ncnc2c1ncn2[C@H]1O[C@@H](CNS(=O)(=O)NC(=O)c2cccc(-c3noc(-c4ccccc4F)n3)c2)[C@H](O)[C@@H]1O | 5.64% | 
68 | COc1ccc(CCNC(=O)c2cc(C(=O)c3cc(Cl)ccc3O)cn(CCc3ccc(OC)cc3)c2=O)cc1 |  | 3.76 µM (active)
69 | c1ccc(CNc2nc(-c3ccccn3)nc3ccccc23)cc1 |  | 5.31 µM (active)
70 | CCc1ccc(NC(=O)CSc2nc3n[nH]c(C)c3c(=N)n2-c2ccc(C)cc2)cc1 |  | 6.68 µM (active)
71 | COc1ccccc1CNC[C@H]1O[C@H](Cc2cc(CN(C)Cc3ccccc3)on2)CC[C@@H]1O |  | 2.99 µM (active)
72 | COc1ccc(C2=C(Nc3ccccc3)c3ccccc3C2=O)cc1 |  | 9.44 µM (active)
73 | COc1cc(CN2CCC3(CC2)C(=O)NCN3Cc2ccc(Cl)cc2)ccc1F | 4.45% | 
74 | Cc1cccc(NC(=O)Cn2c(C)cc3nc4n(c(=O)c32)CCCCC4)c1C | -16.8% | 
75 | COc1cccc2c(=O)n(CC(=O)NCCc3ccccc3)ccc12 | 35.5% | 

Row | SMILES | activity change, negative = inhibition | Potency
76 | COc1ccc(N(CC(=O)NCc2ccccc2)C(=O)CCC(=O)Nc2cc(C)ccn2)c(OC)c1 |  | 10.6 µM (active)
77 | COc1cc2nc(NCCC(C)C)n3nc(-c4ccccc4)nc3c2cc1OC |  | 0.422 µM (active)
78 | CCCOc1ccc(Oc2nc(-c3ccncc3)nc3ccccc23)cc1 |  | 4.22 µM (active)
79 | CCSc1nc(CC(=O)NCc2ccc(S(N)(=O)=O)cc2)cs1 | 16.3% | 
80 | CCn1nc(C)cc1C(=O)N1Cc2cnn(Cc3ccc(F)cc3)c2C1 | 5.55% | 
81 | COc1cc(Cn2nnc3ccccc32)cc(Br)c1O | 33% | 
82 | COc1cccc(NC(=O)CSc2nc3cc(OC)c(OC)cc3c3nc(-c4ccccc4)nn23)c1 | 42.6% | 
83 | CCn1ccc2sc(C)c(C(=O)N3CCC(Cc4ccccc4)CC3)c2c1=O | 1.55% | 
84 | O=C(Nc1ccc(C2=NCCN2)cc1)c1ccc(C(=O)Nc2ccc(C3=NCCN3)cc2)c(Cl)c1 |  | 0.473 µM (active)
85 | NNC(=O)CN1C(=O)Nc2ccc(Cl)cc2C1c1ccccc1 (centres undefined) | 35.4% | 
86 | CCn1ncc(N2CCC(NC(=O)COc3ccc(F)cc3)CC2)cc1=O | -8.45% | 
87 | CCOc1ccccc1NC(=O)C1CCN(S(=O)(=O)c2c(C)noc2/C=C/c2ccco2)CC1 |  | 15 µM (active)
88 | Cc1nn(C)cc1CN(C)C(=O)CC12CC3CC(CC(C3)C1)C2 | 21.6% | 
89 | COc1ccccc1CN1CCC(CNC(=O)c2cnn(-c3ccc(Cl)cc3)c2C2CCN(C(=O)OC(C)(C)C)CC2)CC1 |  | 2.66 µM (active)
90 | O=C(C1CC1)N1CCc2cc(Br)cc(S(=O)(=O)N3CCN(c4cccc(C(F)(F)F)c4)CC3)c21 |  | 4.73 µM (active)
91 | O=C(Cc1c[nH]c2ccccc12)N1CCc2c(nc(-c3ccc(F)cc3)[nH]c2=O)C1 | -7.04% | 
92 | O=S(=O)(c1ccc2ccccc2c1)N1CCN(C(=S)Nc2ccccc2F)CC1 |  | 4.22 µM (active)
93 | O[C@]1(c2ccccc2)CCN(Cc2ccco2)C[C@H]1N1CCCC1 |  | 8.41 µM (active)
94 | CCCCCC(O)(c1ccc(OC)cc1)C(CN1CCOCC1)c1ccccc1 (centres undefined) |  | 2.11 µM (active)
95 | CCCN(CCC)c1nc(-c2ccccn2)nc2ccccc12 |  | 5.31 µM (active)
96 | CNc1cc(C)nc(-n2nc(C)cc2C)n1 |  | 8.41 µM (active)
97 | COc1ccccc1CNC(=O)c1cc2c(s1)CCN(C(=O)c1ccc(C)cc1)C2 | -15.5% | 
98 | Cc1nn2c(c1-c1ccccc1[S+](C)(=O)[O-])N(Cc1ccc(C(=O)O)s1)CCC2 |  | 7.69 µM (active)
99 | COc1cc(NC(=O)c2cc(-c3cccs3)on2)c(OC)cc1Cl | 4.63% | 
